What all share (experiment): NCI-60 one-dose screen, 48 h (100 = growth as untreated, 0 = no growth, -100 = all killed)
One test relates to HCT-15 colon. To be noted: 10 µM unless noted.
The subject of a further test is HT29 colon. To be noted: 10 µM unless noted.
The test system of a further test is SNB-75 CNS. The settings on record: 10 µM unless noted.
A further test deals with SNB-19 CNS. The settings on record: 10 µM unless noted.
Another test relates to PC-3 prostate. The settings on record: 10 µM unless noted.
In the next test the test system is SK-MEL-5 melanoma. The settings on record: 10 µM unless noted.
A further test deals with UACC-62 melanoma. The settings on record: 10 µM unless noted.
The test system of a further test is LOX IMVI melanoma. To be noted: 10 µM unless noted.
A further test deals with SK-MEL-28 melanoma. The settings on record: 10 µM unless noted.
Another test has as its system SK-MEL-2 melanoma. The settings on record: 10 µM unless noted.
The subject of a further test is EKVX NSCLC. To be noted: 10 µM.
The test system of a further test is SN12C renal. To be noted: 10 µM unless noted.
Another test deals with UO-31 renal. To be noted: 10 µM unless noted.
For a further test, the system named is TK-10 renal. The settings on record: 10 µM unless noted.
A further test deals with ACHN renal. The settings on record: 10 µM unless noted.
A further test deals with CAKI-1 renal. The settings on record: 10 µM unless noted.
The test system of another test is A498 renal. To be noted: 10 µM unless noted.
The test system of another test is CCRF-CEM leukemia. The settings on record: 10 µM.
For another test, the system named is MOLT-4 leukemia. The settings on record: 10 µM unless noted.
The next test relates to U251 CNS. The settings on record: 10 µM unless noted.

About 83,000 compounds went through this panel and 20% of them were active in at least one assay; those are over-represented in the sample as a whole.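 Single-dose data. Exposure time 48 hours. Values below 10 considered active.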 Unmarked numbers belong to inactive results. Calls of active or inactive are those of the source.

With `CCCCCCCCC/C(=N\NC(=O)c1ccncc1)c1ccc(O)c(O)c1O`, the growth is 34.9% in the test on HCT-15 colon; 29% in the test on HT29 colon; 37.1% in the test on SNB-75 CNS; 33.8% with SNB-19 CNS; 47% in the test with PC-3 prostate; -18.8% (active) with SK-MEL-5 melanoma. The growth in the test with UACC-62 melanoma is -5.54% (active); in the test on LOX IMVI melanoma, 22.9%; in the test with SK-MEL-28 melanoma, 43.7%; in the test on SK-MEL-2 melanoma, 38.5%; with EKVX NSCLC, 34.5%; in the test on SN12C renal, 25.7%. The growth is 20.8% in the test with UO-31 renal; 43.1% with TK-10 renal; 15.8% with ACHN renal; 14.3% with CAKI-1 renal; 45% with A498 renal; 9.71% (active) in the test on CCRF-CEM leukemia. The growth in the test on MOLT-4 leukemia was 15.5%.

Turning to `Cc1nc(NC(=O)NC2CCCCC2)sc1C(=O)NN`, the growth in the test on HCT-15 colon is 91.5%; in the test with HT29 colon it was 95.5%; in the test on SNB-75 CNS, 110%; in the test with SNB-19 CNS it was 102%; with U251 CNS, 98.5%; with SK-MEL-5 melanoma, 106%. The growth in the test with UACC-62 melanoma is 90.8%; in the test on LOX IMVI melanoma, 93.5%; in the test with SK-MEL-28 melanoma, 102%; with SK-MEL-2 melanoma, 21.7%; with EKVX NSCLC, 119%; in the test on UO-31 renal it was 84%. Moreover, the growth is -14.2% (active) in the test with TK-10 renal; 97.8% in the test on ACHN renal; 132% with CAKI-1 renal; 118% with A498 renal; 112% in the test on CCRF-CEM leukemia; 116% in the test with MOLT-4 leukemia.

`CN1CCN(Cc2ccc(NC(=O)c3ccc(C#Cc4c(N)ncc5ccc(F)cc45)cc3)cc2C(F)(F)F)CC1`: the growth in the test with HCT-15 colon is -55.4% (active); with HT29 colon, -73.2% (active); in the test with SNB-75 CNS, -15.1% (active); in the test on SNB-19 CNS, -91.8% (active); in the test on PC-3 prostate it was -37.2% (active); with SK-MEL-5 melanoma, -91.2% (active). In addition, the growth is -73.3% (active) in the test on UACC-62 melanoma; -94.3% (active) with LOX IMVI melanoma; -97.8% (active) in the test with SK-MEL-28 melanoma; -40.3% (active) in the test with SK-MEL-2 melanoma; -59.1% (active) in the test with EKVX NSCLC; -71.3% (active) in the test on SN12C renal. In addition, the growth is -56.8% (active) with UO-31 renal; -42.2% (active) in the test with TK-10 renal; -92.6% (active) with ACHN renal; 42.7% in the test on CAKI-1 renal; 77.9% with A498 renal; -40.2% (active) in the test with CCRF-CEM leukemia. In addition, the growth in the test on MOLT-4 leukemia was -55.2% (active).

With `N=C(N)c1ccc(-c2ccc(-c3ccc(Cl)cc3)s2)s1`, the growth in the test on HCT-15 colon was -84.8% (active); in the test on HT29 colon, -33.3% (active); with SNB-75 CNS, -96.4% (active); in the test with SNB-19 CNS, -81.8% (active); in the test with PC-3 prostate it was -91% (active); with SK-MEL-5 melanoma it was 2.66% (active). Also, the growth in the test on UACC-62 melanoma was -31.2% (active); with LOX IMVI melanoma it was -89.4% (active); in the test on SK-MEL-28 melanoma, -87.8% (active); in the test with SK-MEL-2 melanoma it was -29.6% (active); in the test on EKVX NSCLC it was -70.7% (active); in the test on SN12C renal it was -50% (active). Also, the growth in the test on UO-31 renal is -87.5% (active); in the test on TK-10 renal, -55.3% (active); with ACHN renal, -97% (active); in the test with CAKI-1 renal, -11.6% (active); in the test with A498 renal, 50.9%; with CCRF-CEM leukemia it was -70.8% (active). Moreover, the growth in the test with MOLT-4 leukemia is -59.6% (active).

Turning to `CCOC(=O)C1=C(C(F)(F)F)NC(=O)NC1CN1C(=O)c2ccccc2C1=O` (stereo not drawn), the growth in the test on HCT-15 colon was 123%; in the test with HT29 colon, 113%; in the test on SNB-75 CNS, 98.4%; in the test on SNB-19 CNS, 111%; in the test with PC-3 prostate, 92%; in the test with SK-MEL-5 melanoma, 111%. The growth with UACC-62 melanoma was 92.9%; in the test on LOX IMVI melanoma it was 111%; in the test with SK-MEL-28 melanoma, 113%; with SK-MEL-2 melanoma it was 109%; in the test on EKVX NSCLC, 104%; in the test on SN12C renal it was 104%. Besides, the growth in the test on UO-31 renal is 102%; in the test on TK-10 renal it was 122%; in the test on ACHN renal, 120%; in the test with CAKI-1 renal it was 114%; with A498 renal it was 118%; in the test with CCRF-CEM leukemia, -21.1% (active). Also, the growth in the test with MOLT-4 leukemia is 70.5%.

Take `C/C=C(/C)C(=O)OC1C=C(CO)C(=O)C(OC(=O)/C(C)=C\C)C1C(C)C` (stereo not drawn): the growth is -49.3% (active) in the test on HCT-15 colon; -65.6% (active) in the test on HT29 colon; -43.4% (active) with SNB-75 CNS; -54% (active) in the test on SNB-19 CNS; -54.1% (active) with PC-3 prostate; -99.3% (active) in the test with SK-MEL-5 melanoma. The growth in the test on UACC-62 melanoma is -84.7% (active); with LOX IMVI melanoma, -92.5% (active); in the test with SK-MEL-28 melanoma, -92.6% (active); in the test on SK-MEL-2 melanoma, -48.9% (active); in the test with EKVX NSCLC, -55.1% (active); in the test on SN12C renal, -56.9% (active). The growth in the test with UO-31 renal was -100% (active); with TK-10 renal it was -88.8% (active); in the test with ACHN renal, -100% (active); in the test on CAKI-1 renal, -98.7% (active); in the test on A498 renal it was -77.6% (active); in the test with CCRF-CEM leukemia, -3.36% (active). For the same compound, the growth with MOLT-4 leukemia was -16.8% (active).

For `NC(N)=N/N=C/c1cccc(Br)c1`, the growth is 105% in the test with HCT-15 colon; 103% in the test with HT29 colon; 92.3% in the test with SNB-75 CNS; 101% in the test with SNB-19 CNS; 90.1% with PC-3 prostate; 84.7% in the test on SK-MEL-5 melanoma. The growth in the test on UACC-62 melanoma is 107%; in the test with LOX IMVI melanoma, 89.6%; with SK-MEL-28 melanoma, 112%; in the test with SK-MEL-2 melanoma, 103%; in the test with EKVX NSCLC, 103%; with SN12C renal, 101%. Also, the growth is 79.5% in the test with UO-31 renal; 100% in the test with TK-10 renal; 108% in the test with ACHN renal; 101% in the test with CCRF-CEM leukemia; 91.2% with MOLT-4 leukemia.

Turning to `O=c1c(N=Nc2nccs2)c(-c2ccccc2)[nH]n1-c1nc(-c2ccccc2)cs1`, the growth with HCT-15 colon is 19.5%; in the test on HT29 colon it was 32.2%; with SNB-75 CNS, 61%; with SNB-19 CNS, 24.4%; in the test on PC-3 prostate, 32.8%; in the test on SK-MEL-5 melanoma it was 15.2%. Further, the growth in the test on UACC-62 melanoma is 12.3%; in the test on LOX IMVI melanoma, 44.3%; in the test on SK-MEL-28 melanoma, 47.1%; with SK-MEL-2 melanoma, 22.8%; in the test on EKVX NSCLC, 53.1%; in the test with SN12C renal, 35%. In addition, the growth in the test with UO-31 renal was 36.4%; with TK-10 renal it was 45.6%; in the test with ACHN renal, 35.4%; with CAKI-1 renal, 35.6%; with A498 renal, 28.6%; in the test on MOLT-4 leukemia it was 30.3%.

The record behind these values is PubChem BioAssay (NCI).
